Experimental data: PubChem BioAssay

experiment: TOR pathway CIT2 reporter hit retest – S. cerevisiae, GFP fusion, cherry picks, mother/daughter gates, confirmation (AID 2274); settings: S. cerevisiae CIT2-GFP strain, flow cytometry, 3 h; measured here: daughter cell gate; at 10 µM; stronger effect = higher value

SMILES	GFP response, % of DMSO
COCCNC(=O)c1ccccc1-c1nc(-c2ccccc2Cl)no1	105%
COc1ccc(N2C(=O)CC(Sc3ncn[nH]3)C2=O)c(OC)c1 (stereo not given)	115%
COc1ccc(N=Nc2ccc(O)c3ncccc23)cc1	113%
COc1cc(NC(=O)c2ccccc2)ccc1NC(=O)c1cc2ccccc2o1	95.8%
CS(=O)(=O)N1N=C(c2ccco2)CC1c1ccc(Br)cc1 (stereo not given)	103%
CCN(C(=O)c1ccccc1Cl)c1ccccc1	101%
Cc1ccc(NC(=S)N/N=C/c2c(C)[nH]c3ccccc23)cc1	108%
CCc1nnc(NC(=O)c2nc(S(=O)(=O)Cc3cccc(C)c3)ncc2Cl)s1	100%
O=C(NCc1ccc2c(c1)OCO2)c1nc(S(=O)(=O)Cc2ccccc2)ncc1Cl	98.3%
COc1ccccc1-c1noc(-c2cc(OC)c(OC)c(OC)c2)n1	96.5%
N#C/C(=C\c1c(N2CCCCC2)nc2ccccn2c1=O)C(=O)NCc1ccco1	100%
COc1cc(NC(=O)c2ccc(Br)cc2)ccc1NC(=O)c1cc2ccccc2o1	96.5%
CCOC(=O)CS(=O)(=O)c1nc(-c2ccc(F)cc2)cc(C(F)(F)F)n1	123%
CC[n+]1c(/C=C/c2ccc(N(C)C)cc2)ccc2ccccc21	97.4%
CCOc1cc(/C=N/Nc2nc(C)cc(=O)[nH]2)ccc1O	106%
Cc1ccc(/C=C/C(=O)c2ccccc(=O)c2O)c(C)c1	99.2%
COc1ccc(-c2ccc(S(=O)(=O)N3CCOCC3)cc2)cc1	97.4%
CCNC(=O)c1ccccc1-c1nc(-c2ccccc2Cl)no1	99.3%
O=C(OCC(=O)N1CCN(C(=O)c2ccco2)CC1)c1cc(-c2ccccc2)nc2ccccc12	114%
Cc1nnc(NC(=O)c2ccc(S(=O)(=O)N3CCCCCC3)cc2)o1	103%
NC(N)=N/N=C/c1ccc(OCc2ccc(Cl)cc2Cl)cc1	80.7%
Cc1noc(/C=C/c2cccnc2)c1[N+](=O)[O-]	94.8%
NC(=O)c1ccccc1OCC(=O)c1ccc(Cl)cc1	97.6%
CCc1nnc(NC(=O)c2nc(S(=O)(=O)Cc3ccc(C)cc3)ncc2Cl)s1	102%
CN1/C(=C\C(=O)c2cccc(S(=O)(=O)N3CCCCC3)c2)C(C)(C)c2ccccc21	99.1%
Cc1n[nH]c(C)c1N1C(=O)c2cccc3c(Br)ccc(c23)C1=O	96.4%
Cc1nnc(N2C(=O)c3cccc4cccc(c34)C2=O)s1	101%
CS(=O)(=O)N1CCc2cc(C(=O)Nc3ccc(COCC(F)(F)F)cc3)ccc21	108%
O=[N+]([O-])c1ccc(Sc2ccccc2Cl)nc1	106%
CC(=O)Oc1ccc(N2C(=O)C3C4C=CC(CO)(O4)C3C2=O)cc1 (stereo not given)	112%
